# Assay results published in PubChem BioAssay (NCATS).
# Records with an inconclusive call do not appear. Where a call stands in place of a potency, no number is given. The source made the active and inactive calls. Unless noted, the call rests on the fitted dose curve. Bridge positions count the residues as written; N and C are the ends. Peptide text beside a SMILES is read from it.
# How the values were obtained:
# [1] = Primary qHTS for Huh7 cytotoxicity: counterscreen for inhibitors of MERS-S pseudotyped particle cell entry (AID 1479147); settings: outcome: dose series up to 57.1 µM unless noted
# [2] = Primary qHTS for inhibitors of MERS-S pseudo-typed particle cell entry (AID 1479149); settings: outcome: dose series up to 57.1 µM unless noted; further: nearly all actives have a fitted effect of over 60% in size
# [3] = Primary qHTS for Vero E6 cytotoxicity: counterscreen for inhibitors of SARS-S pseudo-typed particle cell entry (AID 1479150); settings: outcome: dose series up to 57.1 µM unless noted
# [4] = Cytotoxicity counterscreen for inhibitors of SARS-CoV-2 cell entry (AID 1645845); settings: outcome: dose series up to 57.1 µM unless noted; further: nearly all actives have a fitted effect of over 50% in size
# In short: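 ATP-content luminescence (ATPLite 1step, 15 min RT) read after 48 h compound exposure of Expi293F cells stably expressing human ACE2; normalized to cells-only wells and media-only wells.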
# [5] = Confirmatory qHTS to identify inhibitors of SARS-CoV-2 cell entry (AID 1645844); further: nearly all actives have a fitted effect of over 45% in size; further: potency means the concentration at half of the fitted maximal effect
# In short: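 Luminescence entry read-out after 48 h: spike-pseudotyped MLV particles (Wuhan-Hu-1, 19-aa C-terminal truncation) added to compound-pretreated (1 h) HEK293-ACE2 cells; Data were normalised to bald PP and spike PP wells.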
# [6] = Primary qHTS to identify inhibitors of SARS-CoV-2 cell entry (AID 1645846); settings: SARS-CoV-2 pseudovirus cell entry assay, luminescence; further: nearly all actives have a fitted effect of over 45% in size
# In short: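 Inhibition of spike-mediated entry was scored in human ACE2-transfected Expi293F cells. Particles were MLV-pseudotyped with Wuhan-Hu-1 S carrying a 19-aa C-terminal deletion; signal was luciferase after two days, scaled between spike PP and fusion-protein-free PP.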
# [7] = VSVG counterscreen qHTS to identify inhibitors of SARS-CoV-2 cell entry (AID 1645847); further: nearly all actives have a fitted effect of over 65% in size; further: potency means the concentration at half of the fitted maximal effect
# In short: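 Luminescence from a luciferase reporter, normalised to bald particle and VSV-G pseudotyped particle wells, is the read-out. Cells are HEK293 expressing human ACE2, exposed to compound 1 h before a 48 h particle infection at 37 °C.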
# [8] = target: Cytochrome P450 2D6 (Homo sapiens) (UniProt P10635); assay: Cytochrome P450 family 2 subfamily D member 6 (CYP2D6) small molecule antagonists: luciferase biochemical (cell-free) qHTS assay (AID 1645840; active means well fitted curve in the direction sought with a large enough effect in the repeat runs; an effect the other way counts as inactive or inconclusive; further: nearly all actives have a fitted effect of over 55% in size; further: potency means the concentration at half of the fitted maximal effect)
# In short: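 P450-Glo CYP2D6 system: proluciferin substrate converted by enzyme to luciferin, read by luminescence proportional to activity. Enzyme-substrate mix with compound 10 min at room temperature, then NADPH regeneration 1 h before detection reagent.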
# [9] = target: Glutathione peroxidase 1 (Homo sapiens) (UniProt P07203); assay: Primary qHTS Assay for Inhibitors of Recombinant Selenoprotein Glutathione Peroxidase 1 (GPX1) (AID 1845191; active means well fitted curve in the direction sought with a large enough effect; an effect the other way counts as inactive or inconclusive; further: nearly all actives have a fitted effect of over 65% in size)
# In short: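 NADPH consumption tracked by fluorescence at 340/450 nm between t=0 and t=15 min, room temperature. Final mix: 10 nM GPX1, 100 nM glutathione reductase, 1 mM GSH, 0.5 mM NADPH, 0.5 mM cumene hydroperoxide, 0.01% BSA; 30 min compound–enzyme preincubation.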
# [10] = target: Phospholipid hydroperoxide glutathione peroxidase GPX4 (Homo sapiens) (UniProt P36969); assay: Primary qHTS Assay for Inhibitors of Recombinant Selenoprotein Glutathione Peroxidase 4 (GPX4) (AID 1845192; active means well fitted curve in the direction sought with a large enough effect; an effect the other way counts as inactive or inconclusive; further: nearly all actives have a fitted effect of over 65% in size)
# In short: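 NADPH consumption followed by fluorescence at 340/450 nm, t=0 and after 15 min at room temperature. Reaction started with cumene hydroperoxide (0.5 mM final) after 30 min compound–GPX4 preincubation; final 200 nM GPX4, 100 nM GR, 1 mM GSH, 0.5 mM NADPH.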
# Glutathione peroxidase 1 (Homo sapiens), sequence (P07203 whole entry, looked up): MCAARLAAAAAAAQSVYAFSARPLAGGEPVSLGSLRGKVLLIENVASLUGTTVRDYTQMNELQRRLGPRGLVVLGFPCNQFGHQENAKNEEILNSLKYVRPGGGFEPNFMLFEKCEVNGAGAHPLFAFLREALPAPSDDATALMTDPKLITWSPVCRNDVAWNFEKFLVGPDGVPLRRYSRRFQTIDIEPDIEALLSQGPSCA
# Cytochrome P450 2D6 (Homo sapiens), sequence (P10635 whole entry, looked up): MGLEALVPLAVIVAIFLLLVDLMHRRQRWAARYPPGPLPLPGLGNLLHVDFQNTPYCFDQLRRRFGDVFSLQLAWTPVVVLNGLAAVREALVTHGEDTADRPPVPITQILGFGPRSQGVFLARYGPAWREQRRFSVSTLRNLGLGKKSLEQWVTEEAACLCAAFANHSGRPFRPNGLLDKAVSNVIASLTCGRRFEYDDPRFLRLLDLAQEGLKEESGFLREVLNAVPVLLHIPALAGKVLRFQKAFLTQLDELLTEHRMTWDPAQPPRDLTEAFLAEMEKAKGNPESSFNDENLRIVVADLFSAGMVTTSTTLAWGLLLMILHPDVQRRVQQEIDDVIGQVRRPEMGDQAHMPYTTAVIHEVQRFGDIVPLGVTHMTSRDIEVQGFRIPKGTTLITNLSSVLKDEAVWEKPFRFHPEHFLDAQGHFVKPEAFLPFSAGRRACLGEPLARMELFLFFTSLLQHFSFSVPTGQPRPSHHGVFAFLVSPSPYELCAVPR
# Phospholipid hydroperoxide glutathione peroxidase GPX4 (Homo sapiens), sequence (P36969 whole entry, looked up): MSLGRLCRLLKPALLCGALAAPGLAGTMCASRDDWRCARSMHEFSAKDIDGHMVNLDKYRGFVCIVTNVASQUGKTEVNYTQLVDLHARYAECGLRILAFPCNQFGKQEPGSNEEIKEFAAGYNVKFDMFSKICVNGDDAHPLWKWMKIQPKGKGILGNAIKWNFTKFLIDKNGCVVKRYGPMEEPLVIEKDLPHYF
smiles,measurement,setting,value
[Mn].[O]=[Mn][OH].[O]=[Mn][OH],Potency,[1],inactive
same,Potency,[2],inactive
same,Potency,[3],inactive
same,Potency,[4],inactive
CN(C)C(=O)c1cc2cnc(Nc3ccc(N4CCNCC4)cn3)nc2n1C1CCCC1,Potency,[1],inactive
same,Potency,[2],inactive
same,Potency,[3],inactive
same,Potency,[5],inactive
same,Potency,[4],inactive
same,"activity change, negative = inhibition",[6]; at 27.1 µM (top of the series),-19.2%
same,"activity change, negative = inhibition",[6]; at 57.1 µM (top of the series),-45.9%
same,Potency,[7],inactive
CC(OC(=O)NCC1(CC(=O)O)CCCCC1)OC(=O)C(C)C (stereo not given),Potency,[1],inactive
same,Potency,[2],inactive
same,Potency,[3],inactive
same,Potency,[4],inactive
O=P(O)(O)OC1C(OP(=O)(O)O)C(OP(=O)(O)O)C(OP(=O)(O)O)C(OP(=O)(O)O)C1OP(=O)(O)O (stereo not given),Potency,[1],inactive
same,Potency,[2],inactive
same,Potency,[3],inactive
same,Potency,[4],inactive
CCC(C)C(C(=O)OCC[N+](C)(CC)CC)c1ccccc1 (stereo not given),Potency,[1],inactive
same,Potency,[2],inactive
same,Potency,[3],inactive
same,Potency,[4],inactive
CCC(c1ccccc1)c1c(O)c2ccccc2oc1=O (stereo not given),Potency,[1],inactive
same,Potency,[2],inactive
same,Potency,[3],inactive
same,Potency,[4],inactive
CCCCCCCCCCCCCCCC(=O)OCC(O)C1OC(=O)C(O)=C1O (stereo not given),Potency,[1],inactive
same,Potency,[2],inactive
same,Potency,[3],inactive
same,Potency,[4],inactive
COc1ccc2c(=O)c(C)c(-c3ccccc3)oc2c1CN(C)C,Potency,[1],inactive
same,Potency,[2],inactive
same,Potency,[3],inactive
same,Potency,[4],inactive
CCCCCCC(=O)O[C@H]1CC[C@H]2[C@@H]3CCc4cc(O)ccc4[C@H]3CC[C@]12C,Potency,[1],inactive
same,Potency,[2],inactive
same,Potency,[3],inactive
same,Potency,[4],inactive
O=C(O)[C@H]1OC(O)[C@H](O)[C@@H](O)[C@@H]1O (stereo not given in full),Potency,[1],inactive
same,Potency,[2],inactive
same,Potency,[3],inactive
same,Potency,[4],inactive
C[C@@]12CCCCC[C@@H](Cc3ccc(O)cc31)[C@H]2N,Potency,[1],inactive
same,Potency,[2],inactive
same,Potency,[3],inactive
same,Potency,[8],16900 nM (active)
same,Potency,[9],inactive
same,Potency,[10],inactive
CCOc1ccc(N=C(C)Nc2ccc(OCC)cc2)cc1,Potency,[1],inactive
same,Potency,[2],inactive
same,Potency,[3],inactive
same,Potency,[4],inactive
CO/N=C(\C(=O)N[C@@H]1C(=O)N2C(C(=O)OCOC(=O)C(C)(C)C)=C(/C=C\c3scnc3C)CS[C@H]12)c1csc(N)n1,Potency,[1],inactive
same,Potency,[2],inactive
same,Potency,[3],inactive
same,Potency,[4],inactive
O=C1CCC(=O)N1CO,Potency,[1],inactive
same,Potency,[2],inactive
same,Potency,[3],inactive
same,Potency,[4],inactive
NCCCC[C@H](NC(=O)[C@@H]1CCCN1C(=O)[C@@H]1CSSC[C@H](NC(=O)CNC(=O)CNC(=O)CN)C(=O)N[C@@H](Cc2ccc(O)cc2)C(=O)N[C@@H](Cc2ccccc2)C(=O)N[C@@H](CCC(N)=O)C(=O)N[C@@H](CC(N)=O)C(=O)N1)C(=O)NCC(N)=O (H-GGGCYFQNCPKG-NH2; disulfide 4-9),Potency,[1],inactive
same,Potency,[2],inactive
same,Potency,[3],inactive
same,Potency,[4],inactive
N=C(N)c1ccc(/C=C/c2ccc(C(=N)N)cc2O)cc1,Potency,[1],inactive
same,Potency,[2],inactive
same,Potency,[3],inactive
same,Potency,[4],inactive
CCOc1nc2cccc(C(=O)OC(C)OC(=O)OC3CCCCC3)c2n1Cc1ccc(-c2ccccc2-c2nn[nH]n2)cc1 (stereo not given),Potency,[1],inactive
same,Potency,[2],inactive
same,Potency,[3],inactive
same,Potency,[5],2410 nM (active)
same,Potency,[4],inactive
same,Potency,[7],429 nM (active)
OC(c1ccccc1)(c1ccccc1)C12CC[N+](CCOCc3ccccc3)(CC1)CC2,Potency,[1],inactive
same,Potency,[2],inactive
same,Potency,[3],inactive
same,Potency,[4],inactive
NCCS[As](SCCN)c1ccc(Nc2nc(N)nc(N)n2)cc1,Potency,[1],inactive
same,Potency,[2],inactive
same,Potency,[3],inactive
same,Potency,[8],inactive
same,Potency,[4],inactive
same,"activity change, negative = inhibition","[6]; activity change, negative = inhibition: at 57.1 µM (top of the series) unless noted, outcome: at 57.1 µM (top of the series) unless noted",-25.6%
same,Potency,[9],inactive
CC(C)(C)NC(=O)N[C@H](C(=O)N1C[C@H]2[C@@H]([C@H]1C(=O)NC(CC1CCC1)C(=O)C(N)=O)C2(C)C)C(C)(C)C (stereo not given in full),Potency,[1],inactive
same,Potency,[2],inactive
same,Potency,[3],inactive
same,Potency,[4],inactive
CC(C)(C)CC(C)(C)c1cc(Cc2cc(C(C)(C)CC(C)(C)C)cc(-n3nc4ccccc4n3)c2O)c(O)c(-n2nc3ccccc3n2)c1,"activity change, negative = cytotoxicity",[1],1.83% [at 5.34 µM] (inactive)
same,outcome,[2],inactive [at 5.34 µM]
same,"activity change, negative = cytotoxicity",[3],-1.1% [at 5.34 µM] (inactive)
same,outcome,[4],inactive [at 5.25 µM]
